# Measurements from publication PMC7862700, “An all-to-all approach to the identification of sequence-specific readers for epigenetic DNA modifications on cytosine”.
# Experiments:
# Experiment in all cases: DAPPL (digital affinity profiling via proximity ligation, sequencing); 10 mM Tris-HCl pH 7.5, 50 mM NaCl, 1 mM DTT, 4% glycerol, room temperature, 30 min; GST-TFs on glutathione beads, 16-mer random dsDNA library, 0.1% formaldehyde crosslink after washing; high values mean tight binding
# [1] = molecular target: T1, FLI1 (Homo sapiens, UniProt Q01543 1-452); settings: protein: recombinant; tags: N-terminal GST; dsDNA, one strand shown
# T1 sequence: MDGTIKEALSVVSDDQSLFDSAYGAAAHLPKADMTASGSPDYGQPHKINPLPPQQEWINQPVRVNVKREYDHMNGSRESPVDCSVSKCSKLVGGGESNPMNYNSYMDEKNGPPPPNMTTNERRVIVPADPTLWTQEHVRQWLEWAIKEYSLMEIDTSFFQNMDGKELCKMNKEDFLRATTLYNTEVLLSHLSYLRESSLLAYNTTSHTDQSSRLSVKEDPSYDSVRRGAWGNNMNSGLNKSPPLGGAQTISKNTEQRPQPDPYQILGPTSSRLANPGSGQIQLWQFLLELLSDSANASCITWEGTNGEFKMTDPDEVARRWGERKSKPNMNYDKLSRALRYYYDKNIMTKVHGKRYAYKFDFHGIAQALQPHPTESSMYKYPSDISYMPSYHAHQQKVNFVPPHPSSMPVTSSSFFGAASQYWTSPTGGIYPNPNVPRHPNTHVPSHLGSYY
# In short: (§1)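 Human transcription factors carrying a GST fusion were produced in yeast, bound to glutathione beads, tagged with DNA barcodes and pooled together with a tag-only sample. Each pool was held with 200 nmole of a random double-stranded 16-mer DNA library in Tris/NaCl/DTT/glycerol buffer for 30 min at room temperature, then washed, crosslinked in 0.1% formaldehyde, proximity-ligated with BsaI/T4 ligase (1 h, 37 °C), PCR-amplified and sequenced on an Illumina NextSeq500. Binding signal is the read frequency of each hexamer for a given factor divided by its frequency in the tag-only sample.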
# [2] = molecular target: T2, ELK1 (Homo sapiens, UniProt P19419 1-428); settings: protein: recombinant; tags: N-terminal GST; dsDNA, one strand shown
# T2 sequence: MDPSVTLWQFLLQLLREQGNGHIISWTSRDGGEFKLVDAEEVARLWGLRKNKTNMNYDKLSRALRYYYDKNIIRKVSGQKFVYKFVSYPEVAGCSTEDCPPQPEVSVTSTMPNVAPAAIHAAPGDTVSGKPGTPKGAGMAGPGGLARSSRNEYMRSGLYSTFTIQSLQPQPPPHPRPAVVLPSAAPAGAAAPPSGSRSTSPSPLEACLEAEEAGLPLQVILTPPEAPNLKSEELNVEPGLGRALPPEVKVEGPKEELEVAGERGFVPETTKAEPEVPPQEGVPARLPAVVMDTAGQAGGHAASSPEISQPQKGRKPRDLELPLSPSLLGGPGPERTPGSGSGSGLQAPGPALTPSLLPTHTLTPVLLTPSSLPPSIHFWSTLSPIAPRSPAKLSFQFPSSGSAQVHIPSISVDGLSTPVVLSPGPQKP
# In short: as §1
# [3] = molecular target: T3, GABPA (Homo sapiens, UniProt Q06546 1-454); settings: protein: recombinant; tags: N-terminal GST; dsDNA, one strand shown
# T3 sequence: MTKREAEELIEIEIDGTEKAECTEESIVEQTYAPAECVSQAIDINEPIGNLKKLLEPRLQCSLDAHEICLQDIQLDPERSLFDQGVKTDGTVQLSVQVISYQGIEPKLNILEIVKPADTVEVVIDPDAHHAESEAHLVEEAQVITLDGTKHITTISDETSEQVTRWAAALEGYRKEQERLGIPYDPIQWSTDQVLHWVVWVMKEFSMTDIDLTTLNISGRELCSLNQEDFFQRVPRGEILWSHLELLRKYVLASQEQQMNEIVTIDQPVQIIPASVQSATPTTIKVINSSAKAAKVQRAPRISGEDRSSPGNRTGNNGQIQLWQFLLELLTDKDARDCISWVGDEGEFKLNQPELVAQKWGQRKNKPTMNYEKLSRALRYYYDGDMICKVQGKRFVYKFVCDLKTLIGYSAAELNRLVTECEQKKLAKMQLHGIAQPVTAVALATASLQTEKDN
# In short: as §1
# [4] = molecular target: T4, ERG (Homo sapiens, UniProt P11308 1-479); settings: protein: recombinant; tags: N-terminal GST; dsDNA, one strand shown
# T4 sequence: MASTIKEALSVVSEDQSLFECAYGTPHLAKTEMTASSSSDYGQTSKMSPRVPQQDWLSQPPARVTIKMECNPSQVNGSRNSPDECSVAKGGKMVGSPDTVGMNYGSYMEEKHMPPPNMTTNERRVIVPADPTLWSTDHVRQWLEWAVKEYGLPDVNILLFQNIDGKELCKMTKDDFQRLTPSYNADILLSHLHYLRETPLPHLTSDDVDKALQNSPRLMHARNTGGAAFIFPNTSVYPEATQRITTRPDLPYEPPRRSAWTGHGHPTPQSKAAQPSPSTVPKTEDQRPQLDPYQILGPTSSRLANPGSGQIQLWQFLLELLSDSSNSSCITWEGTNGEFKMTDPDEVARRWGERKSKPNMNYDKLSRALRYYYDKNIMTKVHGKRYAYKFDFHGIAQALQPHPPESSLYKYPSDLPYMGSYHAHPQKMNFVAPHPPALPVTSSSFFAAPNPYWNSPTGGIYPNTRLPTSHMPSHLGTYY
# In short: as §1
# [5] = molecular target: ELF1 (Homo sapiens, UniProt P32519 1-619); settings: protein: recombinant; tags: N-terminal GST; dsDNA, one strand shown
# In short: as §1
# [6] = molecular target: T5, EHF (Homo sapiens, UniProt Q9NZC4 1-300); settings: protein: recombinant; tags: N-terminal GST; dsDNA, one strand shown
# T5 sequence: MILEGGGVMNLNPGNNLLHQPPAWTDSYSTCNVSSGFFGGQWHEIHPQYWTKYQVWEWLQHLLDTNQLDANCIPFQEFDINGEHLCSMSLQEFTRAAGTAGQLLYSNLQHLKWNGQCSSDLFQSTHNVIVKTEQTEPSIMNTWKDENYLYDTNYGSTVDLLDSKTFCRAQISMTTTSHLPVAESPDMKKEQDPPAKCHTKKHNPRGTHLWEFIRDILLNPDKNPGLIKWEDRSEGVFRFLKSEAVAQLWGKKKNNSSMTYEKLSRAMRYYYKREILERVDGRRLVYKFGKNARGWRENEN
# In short: as §1
# [7] = molecular target: SPI1 (Homo sapiens, UniProt P17947 1-270); settings: protein: recombinant; tags: N-terminal GST; dsDNA, one strand shown
# In short: as §1
# [8] = molecular target: SPIB (Homo sapiens, UniProt Q01892 1-262); settings: protein: recombinant; tags: N-terminal GST; dsDNA, one strand shown
# In short: as §1
# [9] = molecular target: T6, ELK3 (Homo sapiens, UniProt P41970 1-407); settings: protein: recombinant; tags: N-terminal GST; dsDNA, one strand shown
# T6 sequence: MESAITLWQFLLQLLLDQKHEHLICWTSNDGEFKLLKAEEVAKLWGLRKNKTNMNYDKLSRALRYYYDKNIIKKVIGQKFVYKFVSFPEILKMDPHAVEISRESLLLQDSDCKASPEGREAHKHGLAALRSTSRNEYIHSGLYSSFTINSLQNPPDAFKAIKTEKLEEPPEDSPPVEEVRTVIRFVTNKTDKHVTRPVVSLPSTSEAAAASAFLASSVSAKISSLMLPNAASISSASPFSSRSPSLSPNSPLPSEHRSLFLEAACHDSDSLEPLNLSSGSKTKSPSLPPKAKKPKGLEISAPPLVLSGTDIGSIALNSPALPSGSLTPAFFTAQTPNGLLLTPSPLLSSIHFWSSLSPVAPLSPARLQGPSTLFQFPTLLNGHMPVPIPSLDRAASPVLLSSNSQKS
# In short: as §1
# [10] = molecular target: T7, FEV (Homo sapiens, UniProt Q99581 1-238); settings: protein: recombinant; tags: N-terminal GST; dsDNA, one strand shown
# T7 sequence: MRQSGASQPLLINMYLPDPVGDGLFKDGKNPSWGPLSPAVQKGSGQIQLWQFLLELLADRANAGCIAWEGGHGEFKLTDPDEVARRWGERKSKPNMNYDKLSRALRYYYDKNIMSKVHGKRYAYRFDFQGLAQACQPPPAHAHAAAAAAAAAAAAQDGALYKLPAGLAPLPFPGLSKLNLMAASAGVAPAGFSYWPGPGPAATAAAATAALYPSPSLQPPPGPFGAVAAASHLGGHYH
# In short: as §1
# [11] = molecular target: ETV5 (Homo sapiens, UniProt P41161 1-510); settings: protein: recombinant; tags: N-terminal GST; dsDNA, one strand shown
# In short: as §1
# [12] = molecular target: HSF1 (Homo sapiens, UniProt Q00613 1-529); settings: protein: recombinant; tags: N-terminal GST; chain copies: 3; dsDNA, one strand shown
# In short: as §1
# [13] = molecular target: T8, SPIC (Homo sapiens, UniProt Q8N5J4 1-248); settings: protein: recombinant; tags: N-terminal GST; dsDNA, one strand shown
# T8 sequence: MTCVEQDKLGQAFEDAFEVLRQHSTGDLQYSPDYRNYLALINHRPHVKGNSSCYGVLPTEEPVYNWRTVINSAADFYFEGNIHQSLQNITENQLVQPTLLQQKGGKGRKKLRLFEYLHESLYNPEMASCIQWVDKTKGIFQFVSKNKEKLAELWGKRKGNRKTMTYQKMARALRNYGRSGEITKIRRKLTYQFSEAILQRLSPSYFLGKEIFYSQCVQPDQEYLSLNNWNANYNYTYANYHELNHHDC
# In short: as §1
# [14] = molecular target: ELF4 (Homo sapiens, UniProt Q99607 1-663); settings: protein: recombinant; tags: N-terminal GST; dsDNA, one strand shown
# In short: as §1
# [15] = molecular target: T9, ELK4 (Homo sapiens, UniProt P28324-2 1-405); settings: protein: recombinant; tags: N-terminal GST; dsDNA, one strand shown
# T9 sequence: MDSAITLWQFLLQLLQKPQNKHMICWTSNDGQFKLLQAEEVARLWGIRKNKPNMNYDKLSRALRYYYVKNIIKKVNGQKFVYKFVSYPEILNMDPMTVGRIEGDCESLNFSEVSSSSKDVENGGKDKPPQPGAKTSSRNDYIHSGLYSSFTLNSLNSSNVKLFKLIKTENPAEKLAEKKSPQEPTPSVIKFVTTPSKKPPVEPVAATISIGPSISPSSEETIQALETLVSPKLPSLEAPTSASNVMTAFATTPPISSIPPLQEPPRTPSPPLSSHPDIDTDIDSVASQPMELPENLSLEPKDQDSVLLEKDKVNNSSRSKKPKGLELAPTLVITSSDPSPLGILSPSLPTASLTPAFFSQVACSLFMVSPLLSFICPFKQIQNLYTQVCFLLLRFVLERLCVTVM
# In short: as §1
# [16] = molecular target: T10, ETV2 (Homo sapiens, UniProt O00321 1-342); settings: protein: recombinant; tags: N-terminal GST; dsDNA, one strand shown
# T10 sequence: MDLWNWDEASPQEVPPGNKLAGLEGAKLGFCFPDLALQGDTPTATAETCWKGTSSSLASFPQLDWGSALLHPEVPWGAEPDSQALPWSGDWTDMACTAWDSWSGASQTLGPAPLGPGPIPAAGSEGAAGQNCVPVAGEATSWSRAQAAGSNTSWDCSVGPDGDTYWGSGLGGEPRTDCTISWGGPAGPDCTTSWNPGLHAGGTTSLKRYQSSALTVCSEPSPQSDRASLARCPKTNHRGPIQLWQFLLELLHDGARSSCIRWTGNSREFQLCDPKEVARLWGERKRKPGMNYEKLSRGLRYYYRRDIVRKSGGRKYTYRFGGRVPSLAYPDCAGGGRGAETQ
# In short: as §1
# [17] = molecular target: T11, ELF3 (Homo sapiens, UniProt P78545 1-371); settings: protein: recombinant; tags: N-terminal GST; dsDNA, one strand shown
# T11 sequence: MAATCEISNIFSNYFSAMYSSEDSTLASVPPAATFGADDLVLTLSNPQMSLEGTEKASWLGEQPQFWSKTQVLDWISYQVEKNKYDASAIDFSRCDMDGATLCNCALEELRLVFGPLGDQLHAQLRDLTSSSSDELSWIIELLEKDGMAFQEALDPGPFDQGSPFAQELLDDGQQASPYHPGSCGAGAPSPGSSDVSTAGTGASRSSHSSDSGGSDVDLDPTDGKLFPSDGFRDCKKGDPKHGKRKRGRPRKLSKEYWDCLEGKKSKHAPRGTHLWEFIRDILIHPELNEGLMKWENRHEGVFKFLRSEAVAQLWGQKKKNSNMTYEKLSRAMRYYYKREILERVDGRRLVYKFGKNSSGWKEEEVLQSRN
# In short: as §1
# [18] = molecular target: CRX (Homo sapiens, UniProt O43186 1-299); settings: protein: recombinant; tags: N-terminal GST; dsDNA, one strand shown
# In short: as §1
# [19] = molecular target: ETV1 (Homo sapiens, UniProt P50549 1-477); settings: protein: recombinant; tags: N-terminal GST; dsDNA, one strand shown
# In short: as §1
# Sequence of SPIB (Q01892 whole entry): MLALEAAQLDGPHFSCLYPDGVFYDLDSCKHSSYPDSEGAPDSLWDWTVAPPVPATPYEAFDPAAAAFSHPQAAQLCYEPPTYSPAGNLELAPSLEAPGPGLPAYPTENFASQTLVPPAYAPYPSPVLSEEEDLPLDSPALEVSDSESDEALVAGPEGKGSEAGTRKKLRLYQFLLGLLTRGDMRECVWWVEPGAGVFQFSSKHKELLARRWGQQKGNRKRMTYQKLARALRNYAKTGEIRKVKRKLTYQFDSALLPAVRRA
# Sequence of HSF1 (Q00613 whole entry): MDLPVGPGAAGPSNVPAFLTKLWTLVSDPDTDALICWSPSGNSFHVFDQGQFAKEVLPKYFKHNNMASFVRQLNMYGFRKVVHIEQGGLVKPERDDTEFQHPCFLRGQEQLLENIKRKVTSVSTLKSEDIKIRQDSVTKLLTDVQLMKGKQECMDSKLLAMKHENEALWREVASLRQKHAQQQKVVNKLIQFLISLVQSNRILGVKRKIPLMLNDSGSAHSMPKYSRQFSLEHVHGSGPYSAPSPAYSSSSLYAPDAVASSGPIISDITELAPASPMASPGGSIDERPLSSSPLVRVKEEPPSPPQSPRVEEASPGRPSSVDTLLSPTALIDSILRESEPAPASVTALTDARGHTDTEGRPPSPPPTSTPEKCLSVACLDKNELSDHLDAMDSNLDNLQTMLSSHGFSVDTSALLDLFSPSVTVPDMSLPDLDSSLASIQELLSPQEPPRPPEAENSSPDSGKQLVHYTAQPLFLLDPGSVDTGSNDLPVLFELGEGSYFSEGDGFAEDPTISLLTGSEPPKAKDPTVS
# Sequence of ELF4 (Q99607 whole entry): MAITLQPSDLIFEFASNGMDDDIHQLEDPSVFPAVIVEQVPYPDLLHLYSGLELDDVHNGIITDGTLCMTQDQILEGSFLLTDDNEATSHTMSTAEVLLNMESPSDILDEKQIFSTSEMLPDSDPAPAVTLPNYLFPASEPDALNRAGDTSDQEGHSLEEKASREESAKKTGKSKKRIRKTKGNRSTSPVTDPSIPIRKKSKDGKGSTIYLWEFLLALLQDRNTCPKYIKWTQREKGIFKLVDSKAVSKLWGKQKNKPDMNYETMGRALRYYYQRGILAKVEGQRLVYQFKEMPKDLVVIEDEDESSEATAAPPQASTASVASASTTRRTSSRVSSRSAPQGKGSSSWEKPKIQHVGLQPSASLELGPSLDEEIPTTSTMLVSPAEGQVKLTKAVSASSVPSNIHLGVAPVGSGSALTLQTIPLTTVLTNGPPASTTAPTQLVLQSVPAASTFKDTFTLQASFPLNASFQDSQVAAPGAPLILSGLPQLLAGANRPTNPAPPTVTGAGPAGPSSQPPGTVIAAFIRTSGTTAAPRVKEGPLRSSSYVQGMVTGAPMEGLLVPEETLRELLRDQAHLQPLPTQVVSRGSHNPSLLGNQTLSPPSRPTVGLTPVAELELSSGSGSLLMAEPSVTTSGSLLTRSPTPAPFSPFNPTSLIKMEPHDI
# Sequence of ELF1 (P32519 whole entry): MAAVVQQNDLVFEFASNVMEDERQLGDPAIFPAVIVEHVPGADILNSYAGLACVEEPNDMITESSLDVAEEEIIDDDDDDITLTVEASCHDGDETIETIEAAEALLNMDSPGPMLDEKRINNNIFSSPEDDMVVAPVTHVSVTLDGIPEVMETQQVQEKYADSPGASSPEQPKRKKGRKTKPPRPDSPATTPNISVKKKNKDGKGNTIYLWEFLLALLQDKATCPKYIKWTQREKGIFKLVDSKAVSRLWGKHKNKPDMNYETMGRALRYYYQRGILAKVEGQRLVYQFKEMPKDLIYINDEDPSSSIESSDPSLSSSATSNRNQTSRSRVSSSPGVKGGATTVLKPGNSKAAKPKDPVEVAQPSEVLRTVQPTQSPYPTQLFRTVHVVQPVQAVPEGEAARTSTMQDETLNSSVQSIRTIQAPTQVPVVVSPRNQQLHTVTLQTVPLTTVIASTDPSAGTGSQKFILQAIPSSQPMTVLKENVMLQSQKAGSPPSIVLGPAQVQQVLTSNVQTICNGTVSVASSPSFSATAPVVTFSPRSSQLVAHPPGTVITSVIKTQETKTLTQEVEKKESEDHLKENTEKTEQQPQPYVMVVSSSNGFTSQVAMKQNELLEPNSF
# Sequence of ETV5 (P41161 whole entry): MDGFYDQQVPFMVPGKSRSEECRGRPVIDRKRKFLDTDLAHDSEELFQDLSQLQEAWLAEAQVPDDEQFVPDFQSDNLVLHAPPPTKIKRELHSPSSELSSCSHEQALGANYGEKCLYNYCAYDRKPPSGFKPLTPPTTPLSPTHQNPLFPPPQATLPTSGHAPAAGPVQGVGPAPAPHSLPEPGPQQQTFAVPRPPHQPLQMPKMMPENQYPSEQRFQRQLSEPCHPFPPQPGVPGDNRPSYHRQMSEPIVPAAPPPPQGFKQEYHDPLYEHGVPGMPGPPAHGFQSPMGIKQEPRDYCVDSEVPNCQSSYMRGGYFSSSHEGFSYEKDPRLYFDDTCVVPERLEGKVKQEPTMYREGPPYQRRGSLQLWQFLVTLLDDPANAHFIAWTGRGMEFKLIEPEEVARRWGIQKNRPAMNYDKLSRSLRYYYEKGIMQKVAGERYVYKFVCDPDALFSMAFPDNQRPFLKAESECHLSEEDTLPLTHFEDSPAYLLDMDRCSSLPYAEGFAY
# Sequence of ETV1 (P50549 whole entry): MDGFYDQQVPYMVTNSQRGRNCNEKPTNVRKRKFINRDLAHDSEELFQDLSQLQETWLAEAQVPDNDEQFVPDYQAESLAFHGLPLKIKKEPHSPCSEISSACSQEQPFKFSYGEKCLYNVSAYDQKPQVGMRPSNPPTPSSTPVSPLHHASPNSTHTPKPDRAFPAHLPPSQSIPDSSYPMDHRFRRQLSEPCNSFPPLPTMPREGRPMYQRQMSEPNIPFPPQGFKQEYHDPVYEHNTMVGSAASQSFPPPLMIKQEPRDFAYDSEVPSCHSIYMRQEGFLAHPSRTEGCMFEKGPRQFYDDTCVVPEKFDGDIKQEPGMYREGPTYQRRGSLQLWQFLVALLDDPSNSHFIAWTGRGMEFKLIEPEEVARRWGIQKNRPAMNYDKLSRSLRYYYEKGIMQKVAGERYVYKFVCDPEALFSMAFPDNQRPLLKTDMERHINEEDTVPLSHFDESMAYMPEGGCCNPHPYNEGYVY
# Sequence of CRX (O43186 whole entry): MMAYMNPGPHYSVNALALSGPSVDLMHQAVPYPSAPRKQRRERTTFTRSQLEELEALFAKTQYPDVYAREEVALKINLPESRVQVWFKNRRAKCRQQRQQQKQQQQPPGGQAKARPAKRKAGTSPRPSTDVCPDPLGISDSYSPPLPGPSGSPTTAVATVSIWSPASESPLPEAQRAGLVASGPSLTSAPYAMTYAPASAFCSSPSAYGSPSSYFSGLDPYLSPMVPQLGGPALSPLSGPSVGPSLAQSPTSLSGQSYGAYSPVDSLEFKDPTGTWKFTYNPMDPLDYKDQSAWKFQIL
sequence,measurement,setting,value
TTCACT,binding signal,[1],"1.22 fold enrichment (6-mer frequency, TF over GST control)"
same,binding signal,[2],"1.32 fold enrichment (6-mer frequency, TF over GST control)"
same,binding signal,[3],"1.33 fold enrichment (6-mer frequency, TF over GST control)"
same,binding signal,[4],"1.36 fold enrichment (6-mer frequency, TF over GST control)"
same,binding signal,[5],"1.43 fold enrichment (6-mer frequency, TF over GST control)"
same,binding signal,[6],"1.32 fold enrichment (6-mer frequency, TF over GST control)"
same,binding signal,[7],"1.33 fold enrichment (6-mer frequency, TF over GST control)"
same,binding signal,[8],"1.24 fold enrichment (6-mer frequency, TF over GST control)"
same,binding signal,[9],"1.37 fold enrichment (6-mer frequency, TF over GST control)"
same,binding signal,[10],"1.4 fold enrichment (6-mer frequency, TF over GST control)"
same,binding signal,[11],"1.31 fold enrichment (6-mer frequency, TF over GST control)"
same,binding signal,[12],"1.13 fold enrichment (6-mer frequency, TF over GST control)"
same,binding signal,[13],"1.16 fold enrichment (6-mer frequency, TF over GST control)"
same,binding signal,[14],"1.34 fold enrichment (6-mer frequency, TF over GST control)"
same,binding signal,[15],"1.42 fold enrichment (6-mer frequency, TF over GST control)"
same,binding signal,[16],"1.39 fold enrichment (6-mer frequency, TF over GST control)"
same,binding signal,[17],"1.2 fold enrichment (6-mer frequency, TF over GST control)"
same,binding signal,[18],"1.1 fold enrichment (6-mer frequency, TF over GST control)"
same,binding signal,[19],"1.33 fold enrichment (6-mer frequency, TF over GST control)"
